Values joined by “and” are separate entries in the source; they are usually repeats but may differ in a detail not shown here. Identical values can stand only once. Out of some 360,000 compounds screened, about 9,100 (2.5%) were called active. Not shown: some 4% with an inconclusive outcome. The entries come from a sample that favours actives as a whole. Values without a mark were called inactive. Rule as the data show it: active = max response below about -50%; inconclusive = no clear call, values can overlap the other calls; inactive = above that.
% is scaled to controls: 0 for no effect and ±100 for the full control effect.

Chain of D(3) dopamine receptor (Homo sapiens) (P35462 whole entry, looked up): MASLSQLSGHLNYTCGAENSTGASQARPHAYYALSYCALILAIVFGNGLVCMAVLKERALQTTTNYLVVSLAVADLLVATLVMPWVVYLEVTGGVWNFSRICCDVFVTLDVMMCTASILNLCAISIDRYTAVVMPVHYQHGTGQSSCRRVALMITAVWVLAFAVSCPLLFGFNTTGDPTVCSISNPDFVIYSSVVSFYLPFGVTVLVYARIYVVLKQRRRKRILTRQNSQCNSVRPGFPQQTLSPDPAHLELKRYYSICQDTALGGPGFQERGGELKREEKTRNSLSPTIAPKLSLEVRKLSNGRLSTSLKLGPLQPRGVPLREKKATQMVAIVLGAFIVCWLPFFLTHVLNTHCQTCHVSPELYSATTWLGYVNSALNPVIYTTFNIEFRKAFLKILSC

The test addresses D(3) dopamine receptor (Homo sapiens) (UniProt P35462). In words: qHTS of D3 Dopamine Receptor Antagonist: qHTS. As to conditions: D3R cells, DiscoveRx beta-arrestin luminescence, antagonist mode; stronger effect = lower value. In short, it runs like this:
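Cells plated overnight at 1500 cells/well, then exposed to library compounds with dopamine controls for 90 minutes at 37 degrees C. DiscoveRx reagent added for 30–60 minutes at room temperature; luminescence read, quantitative HTS format.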
For orientation: Quantitative high-throughput screening tests each substance at several concentrations.
For `CC1CN(CCCOc2ccccc2-c2ccccc2)CC(C)O1` (stereo not given), the max response, negative = inhibition is -29.6%.

Take `Cc1ccc(N2CCN(S(=O)(=O)c3ccc(F)cc3)CC2)c(C)c1`: the max response, negative = inhibition was -54.7% (active).

Turning to `Cc1ccccc1OCC(=O)Nc1ccc(N2CCN(C(=O)C(C)C)CC2)c(Cl)c1`, the max response, negative = inhibition is 26.3%.

Turning to `O=C(NC(=S)N1CCN(Cc2ccccc2)CC1)c1ccccc1`, the max response, negative = inhibition is -1.99%.

For `O=C(Nc1nnc([C@H]2C[C@H](O)[C@@H](CO)O2)s1)c1cccc(Cl)c1`, the max response, negative = inhibition is -110% (active).

Consider `COC(=O)[C@H]1[C@H]2C[C@H]3c4[nH]c5ccccc5c4CCN3C[C@@H]2CC[C@@H]1O`, for which the max response, negative = inhibition is -113% (active) and -60.5% (active).

For the compound `CCOc1cc2[nH]c(=O)n(Cc3ccc(C(=O)NCCCN4CCCC4=O)cc3)c(=O)c2cc1OCC`, the max response, negative = inhibition was 6.17%.

On to `CC(=O)Nc1ccc(NC(=O)CCCNC(=O)c2ccc(Cl)cc2)cc1`, for which the max response, negative = inhibition is -16.5%.

`c1cc(-c2nn[nH]n2)ccc1CN1CCCCC1`: the max response, negative = inhibition was -18.9%.

With `CCOc1ccc(CC(=O)NC2CCN(Cc3ccccc3)CC2)cc1`, the max response, negative = inhibition was -12.8%.

As to `Cc1cc(C)n(-c2ccc(Cl)c(C(=O)O)n2)n1`, the max response, negative = inhibition is -86.2% (active).

`CC(=O)c1cccc(-c2cnc3c(NC=O)cc(-c4ccccc4Oc4ccccc4)cn23)c1`: the max response, negative = inhibition was 31%.

Consider `COC(=O)C1(C(=O)OC)C/C=C\CN(S(=O)(=O)c2ccccc2[N+](=O)[O-])CCC1`, for which the max response, negative = inhibition was 25.7%.

Consider `Cc1noc(C)c1-c1ccc(C(=O)NCc2ccncc2)c2occc12`, for which the max response, negative = inhibition was -3.57%.

`O=C(NCc1ccc(F)cc1)c1cc(C2CCCCN2C(=O)c2cccs2)on1` (stereo not given): the max response, negative = inhibition is 12.8%.

For the compound `Cc1ccc(S(=O)(=O)N[C@H](CO)C(C)C)cc1`, the max response, negative = inhibition is -14.1%.

With `CCN1CCN(c2ccc([N+](=O)[O-])cc2C(=O)c2ccc(Cl)cc2)CC1`, the max response, negative = inhibition is -55.6% (active).

Take `COc1cccc(NC(=O)N(C)C[C@@H]2Oc3ncc(Br)cc3C(=O)N([C@@H](C)CO)C[C@H]2C)c1`: the max response, negative = inhibition is -24.9%.

As to `CC1C(=O)N(Cc2cn(CC3CCCCC3)nn2)CCS(=O)(=O)N1Cc1ccc(-c2cccc(N(C)C)c2)cc1` (stereo not given), the max response, negative = inhibition is 0%.

For `Cc1ccccc1-c1nc(NC(C)C)nc2cc(-c3ccccc3)sc12`, the max response, negative = inhibition is 21.7%.

With `COc1cnc(-c2ccccn2)nc1Oc1ccc(C(C)(C)C)cc1`, the max response, negative = inhibition is -52.8% (active).

Turning to `CC(Nc1nc(N2CCN(CCO)CC2)nc2ccccc12)c1ccccc1` (stereo not given), the max response, negative = inhibition is 0%.

For the compound `NC(c1csc(NC(=O)Nc2ccccc2Oc2ccccc2)n1)c1ccccc1Cl` (stereo not given), the max response, negative = inhibition is 46.2%.

With `Nc1cc(OC(=O)c2ccccc2Br)nn1S(=O)(=O)c1ccccc1`, the max response, negative = inhibition was -73.2% (active).

As for `O=C1C=C(c2cccc(Cl)c2O)C[C@@H](c2ccc(F)cc2)C1`, the max response, negative = inhibition was -58.3% (active).

In the case of `CN1OC[C@@H]2CN(C(=O)c3cccnc3)[C@H](c3ccc(N4CCCCC4)cc3)C[C@@H]21`, the max response, negative = inhibition was 33.1%.

`C[C@H]1CN([C@@H](C)CO)C(=O)CCCn2cc(nn2)CO[C@@H]1CN(C)S(=O)(=O)c1cccc(C#N)c1`: the max response, negative = inhibition was 14.4%.

`CCOC(=O)C1CCN(C(=O)COc2cccc3ccccc23)CC1`: the max response, negative = inhibition was 2.44%.

With `O=C(/C=C/c1ccccc1[N+](=O)[O-])OCC(=O)N1CCCC1`, the max response, negative = inhibition is 9.84%.

On to `COC(=O)c1c(NC(=O)c2c(Cl)cnn2C)sc(C)c1C`, for which the max response, negative = inhibition was 11.6%.

For the compound `CCOc1ccc(NC(=O)N2CCN(CC)CC2)cc1`, the max response, negative = inhibition is 6.64%.

On to `COc1cc(NS(=O)(=O)c2ccc3ccccc3c2)c2ncccc2c1`, for which the max response, negative = inhibition is -25.7%.

As to `CC(C)(C)N(CC#CCC(O)(c1ccccc1)C1CCCC1)CCO` (stereo not given), the max response, negative = inhibition was 11.7%.

In the case of `O[C@H]1C[C@H](c2ccc(Cl)cc2)N(Cc2cccs2)C[C@@H]1n1cc(C2CC2)nn1`, the max response, negative = inhibition is -1.65%.

For `CC(C)c1ccc(CC(=O)N2CCC2(C)C(=O)NS(=O)(=O)c2ccc(C(C)(C)C)cc2)cc1` (stereo not given), the max response, negative = inhibition is 22.2%.

`OCCC1CN(Cc2cnc(-c3ccccc3)s2)CCN1CCc1ccccc1` (stereo not given): the max response, negative = inhibition was -27.8%.

`OC[C@@H]1CN(Cc2cccs2)C[C@H](n2cnc3c(Nc4ccccc4)ncnc32)O1`: the max response, negative = inhibition is -4.85%.

Take `C[C@@H]1CN([C@@H](C)CO)C(=O)c2cc(Br)cnc2O[C@H]1CN(C)Cc1ccc(-c2ccccc2)cc1`: the max response, negative = inhibition is 24.5%.

For the compound `COc1ccccc1OCCCCCCN1CCN(C)CC1`, the max response, negative = inhibition is 0.923%.

Take `Cc1ccc(CN2CCN(Cc3ccc(OCCO)cc3)CC2CCO)o1` (stereo not given): the max response, negative = inhibition is 4.23%.

Turning to `COc1ccccc1C1=CC(=O)C[C@H](c2ccc(F)cc2)C1`, the max response, negative = inhibition is -18.2%.

Take `O=C(Nc1cccc(Cl)c1)c1cc([N+](=O)[O-])ccc1N1CCN(CCO)CC1`: the max response, negative = inhibition is -13.4%.

Regarding `CC(=O)N1Cc2cc(C(=O)NCc3cccc(F)c3)nc(-c3cccc(C4=CCCC4)c3)c2[C@H]1CCO`, the max response, negative = inhibition was 4.11%.

Regarding `O=C(CCl)Nc1cccc(CP(=O)(c2ccccc2)c2ccccc2)c1`, the max response, negative = inhibition was -12.5%.

As for `CCN(CC)c1ccc(/C=N/NC(=O)c2cnccn2)c(O)c1`, the max response, negative = inhibition was -57.7% (active).

For `CC1CCN(CCC(=O)Nc2ccccc2)CC1`, the max response, negative = inhibition was -0.851%.

With `COc1ccc(NC(=O)CN(C)C(=O)c2cc(C3CC3)nn2-c2ccccc2)cc1`, the max response, negative = inhibition is -0.552%.

In the case of `CC1=C(C(=O)N2CCOCC2)CC(CC(=O)NCCN2CCOCC2)C(=O)N1CCC1=CCCCC1` (stereo not given), the max response, negative = inhibition was 35.9%.

`Cc1ccccc1N1CCN(S(=O)(=O)c2ccc3ccccc3c2)CC1`: the max response, negative = inhibition is -28.5%.

`CCN(C(=O)Nc1cccc2ccccc12)c1ccccc1`: the max response, negative = inhibition was -20.4%.

With `O=S(=O)(c1ccc(Br)cc1)c1nc(-c2ccccc2)oc1N1CCOCC1`, the max response, negative = inhibition was -1.47%.

In the case of `Cc1ccc(OCC(O)CN2CCN(CC(O)COc3ccc(C)cc3Cl)CC2)c(Cl)c1` (stereo not given), the max response, negative = inhibition was -59.6% (active).

As for `CCCOc1ccc(C2C(C(=O)c3ccc(C)o3)=C(O)C(=O)N2CCCn2ccnc2)cc1` (stereo not given), the max response, negative = inhibition is -63.3% (active).

As to `Brc1ccccc1CN1CCC(Cc2ccccc2)CC1`, the max response, negative = inhibition was -26.3%.

With `CC1(C(=O)NS(=O)(=O)c2cccs2)CCN1C(=O)Cc1ccc(-c2ccccc2)cc1` (stereo not given), the max response, negative = inhibition is 15.7%.

Consider `COc1ccc(N2CCN(C(=O)CNC(=O)c3ccc(Br)o3)CC2)cc1`, for which the max response, negative = inhibition is 4.35%.

As to `CC(Nc1nc(N2CCOCC2)nc2ccccc12)c1ccccc1` (stereo not given), the max response, negative = inhibition was -1.04%.

`COCCNc1nc(Nc2ccccc2Cl)c2sc(-c3ccccc3)cc2n1`: the max response, negative = inhibition was 14.1%.

Consider `CCCCN(CC)CCCNC(=O)CS(=O)(=O)Cc1nc(-c2cccc(OC)c2)oc1C`, for which the max response, negative = inhibition was -50.9% (active).

Take `CCCCNC(=O)OC1CC2CC1[C@H]1CCCCN1C2=O` (stereo not given in full): the max response, negative = inhibition is 2.26%.

Consider `CC1(C(=O)NS(=O)(=O)c2cccc(F)c2)CCN1C(=O)Cc1ccc(Cl)cc1Cl` (stereo not given), for which the max response, negative = inhibition was -11%.

Turning to `Cc1ccc(OCC(=O)Oc2ccccc2[N+](=O)[O-])cc1`, the max response, negative = inhibition is 0.0069%.

Turning to `CCOCCCNCc1cc(Br)ccc1OCC`, the max response, negative = inhibition is 4.27%.

As to `Cc1ccc2cccc([N+](=O)[O-])c2n1`, the max response, negative = inhibition was 0%.

`C=CCOc1cccc(C2C(C(=O)c3ccc(C)o3)=C(O)C(=O)N2CCN2CCOCC2)c1` (stereo not given): the max response, negative = inhibition is 0.324%.

For the compound `O=C1NC(O)CCN1C1CC(O)C(CO)O1` (stereo not given), the max response, negative = inhibition is 11%.

In the case of `Cn1c(C(=O)NCCN2CCc3ccccc3C2)cc2c(=O)[nH]c3ccccc3c21`, the max response, negative = inhibition was -59.2% (active).

Consider `CC(C)N=C1CCCC1C(=S)SSC(=S)C1CCCC1=NC(C)C` (stereo not given), for which the max response, negative = inhibition was -68.8% (active).

Turning to `O=C(C[n+]1cc(-c2ccc(Cl)c(Cl)c2)n2c1CCC2)c1cccs1`, the max response, negative = inhibition was -18.5%.

`CC(=O)c1cccc(-c2cnc3c(NC=O)cc(-c4ccc(N(C)C)cc4)cn23)c1`: the max response, negative = inhibition was 4.39%.

For the compound `CCCCC[C@H](C)N1C[C@@H](COCc2ccccc2)Oc2cc(N3CCC[C@@H]3CO)ccc2S1(=O)=O`, the max response, negative = inhibition is 8.76%.

For the compound `Cc1ccc(S(=O)(=O)N2CCC(=O)N([C@H](COCc3ccccc3)Cc3ccccc3)CC2)cc1`, the max response, negative = inhibition is -4.09%.

With `Cc1c(NC(=O)c2cc(-c3ccc(Br)cc3)on2)c(=O)n(-c2ccccc2)n1C`, the max response, negative = inhibition is -15%.

Take `COc1cccc(CNc2nc(NCc3cccs3)nc3ccsc23)c1`: the max response, negative = inhibition is -28.6%.

As for `Cc1cc(C)c2c(=O)[nH]c(SCC(=O)Nc3ccc(Br)cc3)nc2n1`, the max response, negative = inhibition is -52.3% (active).

As for `CCCCCCN1CCN(C2CN(Cc3cn(CCCCCC)nn3)S(=O)(=O)C2)CC1` (stereo not given), the max response, negative = inhibition was -13.3%.

Take `CCOC(=O)C1=CC[C@@H](c2ccccc2)N(S(=O)(=O)c2ccc(C)cc2)[C@H]1c1cccc(OC)c1`: the max response, negative = inhibition is 11.2%.

For the compound `O=Cc1cn(CCOc2ccc(F)cc2)c2ccccc12`, the max response, negative = inhibition was 25%.

In the case of `Cc1ccc(NC(=O)C2CCCN2S(=O)(=O)c2cccc3cccnc23)c(C)c1` (stereo not given), the max response, negative = inhibition is 9.44%.

With `Cc1ccc(F)c(S(=O)(=O)NC(=O)C2(C)CCN2C(=O)CCc2cccs2)c1` (stereo not given), the max response, negative = inhibition is -4.74%.

For the compound `CCc1ccc2c(c1)C1(NN=C(c3ccccc3)S1)C(=O)N2` (stereo not given), the max response, negative = inhibition was -60.6% (active).

For the compound `CCc1nc2ccc(C(=O)Nc3cc(-c4ccccc4)ccc3OC)cn2c1N(CC)CC(=O)N(C)C`, the max response, negative = inhibition was -16.4%.

Consider `CCCN(CC1COc2ccccc2O1)C(=S)Nc1ccc(C)cc1` (stereo not given), for which the max response, negative = inhibition is -53.1% (active).

Regarding `O=C(Cc1ccc([N+](=O)[O-])cc1)N/N=C/c1ccco1`, the max response, negative = inhibition is 3%.

Regarding `CC(=O)NCc1ccc(S(=O)(=O)NC2CCN(Cc3ccccc3)CC2)cc1`, the max response, negative = inhibition was -11.1%.

As to `CC(=O)c1ccc(OCC(=O)N(C)C2CCS(=O)(=O)C2)cc1` (stereo not given), the max response, negative = inhibition is -0.617%.

Regarding `Clc1cccc(Cl)c1OCCOCCNCc1ccccc1`, the max response, negative = inhibition was 43.5%.

Regarding `C=CCc1cc(C)ccc1OCCCn1ccnc1`, the max response, negative = inhibition is -3.51%.

As to `COc1ccc(C(=O)NC(=O)CSc2nnc(-c3ccco3)n2-c2ccccc2)cc1`, the max response, negative = inhibition was -3.83%.

With `CCCCN(C)CCC(=O)Nc1ccc(Cl)cc1`, the max response, negative = inhibition was -52.6% (active).

Regarding `COc1cccc(OCC(=O)NNC(=O)c2cnccn2)c1`, the max response, negative = inhibition was -0.611%.

Take `O=C(Nc1ccc2c(c1)OCCO2)C(C1CC1)N1CCC(Cc2ccccc2)CC1` (stereo not given): the max response, negative = inhibition was -73.1% (active).

In the case of `Cc1cccc(C(=O)OCC(=O)NC(C)C2CC3CCC2C3)c1O` (stereo not given), the max response, negative = inhibition was -13.8%.

With `COC(=O)c1ccccc1N=NNc1ccc([N+](=O)[O-])cc1`, the max response, negative = inhibition was 8.12%.

`CC(=O)N1C[C@@H](CO)[C@@H](N(C)C(=O)c2ccco2)C[C@H]1c1ccccc1`: the max response, negative = inhibition is 0%.

Values taken from PubChem BioAssay AID652054 (National Center for Advancing Translational Sciences (NCATS), 2013).
